The record followed here is PubChem BioAssay (Tox21).

The nature of assay [1]: qHTS assay to identify small molecule agonists of the peroxisome proliferator-activated receptor delta (PPARd) signaling pathway - cell viability counter screen (AID 743211). Note: nearly all actives have a fitted effect of over 55% in size. The method, boiled down:
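Viability of GeneBLAzer PPARd UAS-bla HEK293H cells was assessed after 17 h compound incubation at 37C, using CellTiter-Glo reagent added after the reporter read and luminescence recorded 30 min later.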
(qHTS replaces the single test concentration by a dilution series.)

Assay [2] concerns the target Peroxisome proliferator-activated receptor delta (Homo sapiens) (UniProt Q03181). The experiment in a line: qHTS assay to identify small molecule agonists of the peroxisome proliferator-activated receptor delta (PPARd) signaling pathway (AID 743212; calls by dose curve). The method, boiled down:
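HEK293H UAS-bla reporter cells, human PPARd system; compounds delivered in DMSO after 5 h plating, then at 37 C. Beta-lactamase FRET read, 2 h RT substrate step.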

Assay [3] can be described thus: qHTS assay to identify small molecule antagonists of the peroxisome proliferator-activated receptor delta (PPARd) signaling pathway - cell viability counter screen (AID 743213). Note: nearly all actives have a fitted effect of over 50% in size. The method, boiled down:
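Luminescence from CellTiter-Glo, added after the bla read and incubated 30 min at room temperature, gives viability of HEK293H PPARd-bla cells exposed to compounds for 17 h at 37 C with 300 nM L165041.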

The target in assay [4] is Peroxisome proliferator-activated receptor delta (Homo sapiens) (UniProt Q03181). The experiment in a line: qHTS assay to identify small molecule antagonists of the peroxisome proliferator-activated receptor delta (PPARd) signaling pathway (AID 743215; active = well fitted inhibition curve with a large enough effect in the signal ratio in the repeat runs, not every such curve was filed as active; the % refers to the signal ratio;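 note: cells stimulated with agonist L165041 at 300 nM final during compound exposure; series mostly up to about 62 µM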). In a few lines:
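Read-out is beta-lactamase FRET fluorescence, measured 2 h after substrate addition at room temperature. Beforehand, UAS-bla HEK293H cells carrying the PPARd reporter were exposed to compounds with L165041 at 300 nM final for 17 h at 37 C.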

Assay [5] can be described thus: qHTS assay to identify small molecule agonists of the farnesoid-X-receptor (FXR) signaling pathway - cell viability counter screen (AID 743218). Note: nearly all actives have a fitted effect of over 45% in size. The method, boiled down:
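HEK 293T FXR-bla cells; 5 h pre-incubation, 16 h compound exposure at 37 C; LiveBLAzer substrate 2 h RT, then CellTiter-Glo 30 min RT, luminescence.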

Assay [6] is described as follows: qHTS assay to identify small molecule antagonists of the farnesoid-X-receptor (FXR) signaling pathway - cell viability counter screen (AID 743221; active = well fitted cell-killing curve with a large enough effect in the repeat runs, not every such curve was filed as active; note: nearly all actives have a fitted effect of over 50% in size). The method, boiled down:
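Quantitative HTS of the Tox21 10K library run in parallel with the beta-lactamase reporter read. HEK 293T cells carrying a UAS-driven bla reporter got compound and 50 uM CDCA (final) for 16 h; ATP-based luminescence followed.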

The target of assay [7] is Vitamin D3 receptor (Homo sapiens) (UniProt P11473). The experiment in a line: qHTS assay to identify small molecule agonists of the vitamin D receptor (VDR) signaling pathway (AID 743222; calls by dose curve). The method, boiled down: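 VDR-bla cells, 2,000/well; 4 h preincubation 37C; cpd (DMSO) 16 h; LiveBLAzer B/G substrate 2 h RT; fluorescence intensity read.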
Assay [8] shares this target. The assay is described as follows: qHTS assay to identify small molecule antagonists of the vitamin D receptor (VDR) signaling pathway (AID 743223; active = well fitted inhibition curve with a large enough effect in the signal ratio in the repeat runs, not every such curve was filed as active; the % refers to the signal ratio). In a few lines:
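Fluorescence from LiveBLAzer B/G FRET substrate, read after 2 h at room temperature, reflects beta-lactamase reporter activity in VDR-bla cells treated 16 h at 37C with compounds and agonist 1alpha,25-dihydroxyvitamin D3 (3 nM final).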

The nature of assay [9]: qHTS assay to identify small molecule agonists of the vitamin D receptor (VDR) signaling pathway - cell viability counter screen (AID 743224). Note: series mostly up to about 63 µM; nearly all actives have a fitted effect of over 50% in size. In a few lines: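 Luminescence from CellTiter-Glo, read after 30 min at room temperature, reports viability of VDR-bla cells treated with compounds for 16 h at 37C in the wells used for the beta-lactamase FRET read.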
Assay [10] in a line: qHTS assay to identify small molecule antagonists of the vitamin D receptor (VDR) signaling pathway - cell viability counter screen (AID 743225). Note: nearly all actives have a fitted effect of over 50% in size. In a few lines: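 Cells (VDR-UAS-bla HEK 293T) are plated, rested 4 h at 37C, dosed with compound and 3 nM final 1-alpha,25-dihydroxy vitamin D3, and incubated 16 h. Viability is taken from CellTiter-Glo luminescence in the reporter wells.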

Assay [11] in a line: qHTS assay to identify small molecule agonists of the NFkB signaling pathway (AID 1159509; active = well fitted curve in the direction sought with a large enough effect in the signal ratio in the repeat runs, not every such curve was filed as active; the % refers to the signal ratio; note: series mostly up to about 61 µM). In a few lines: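 NFkB-bla ME-180 cells with a beta-lactamase reporter under an NF-kB response element were plated overnight, treated with compounds in DMSO for 5 hr at 37 C, then loaded with FRET substrate for 1.5 hr at room temperature.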
A short description of assay [12]: qHTS assay to identify small molecule agonists of the NFkB signaling pathway - cell viability counter screen (AID 1159515; calls by dose curve; note: series mostly up to about 61 µM; nearly all actives have a fitted effect of over 55% in size). The method, boiled down:
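Luminescence from CellTiter-Glo (30 min, room temperature) gives viability, measured in the same wells as the beta-lactamase reporter read. Cells were NFkB-bla ME-180, 2,000 per well, treated 5 hr with compounds.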

A short description of assay [13]: qHTS assay to identify small molecule agonists of the endoplasmic reticulum stress response signaling pathway (AID 1159516; active = well fitted activation curve with a large enough effect in the signal ratio in the repeat runs, not every such curve was filed as active; the % refers to the signal ratio). The method, boiled down:
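Read-out is beta-lactamase cleavage of a FRET substrate (405 nm excitation; 460 and 530 nm emissions) in ESRE-bla HeLa cells after a 5 hr compound exposure at 37 C. Substrate incubation ran 2 hr at room temperature.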

Assay [14] is described as follows: qHTS assay to identify small molecule agonists of the endoplasmic reticulum stress response signaling pathway - cell viability counter screen (AID 1159517; calls by dose curve). The method, boiled down: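 Cells, HeLa ESRE-bla; density, 1,500/well; dosing, 5 hr at 37 C, 5% CO2; readout, CellTiter-Glo luminescence after 30 min RT.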
The nature of assay [15]: qHTS assay to identify small molecule antagonists of the retinoid-related orphan receptor gamma (ROR-gamma) signaling pathway - cell viability counter screen (AID 1159520). Note: nearly all actives have a fitted effect of over 50% in size. In a few lines:
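Cytotoxicity was read from cellular ATP (CellTiter-Glo luminescence) after 16 hr at 37 C with 1 uM doxycycline induction. The inducer was added 2 hr after compound transfer to Tet-on ROR gamma CHO cells.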

Assay [16] has as its target Nuclear receptor ROR-gamma (Homo sapiens) (UniProt P51449). The assay is described as follows: qHTS assay to identify small molecule antagonists of the retinoid-related orphan receptor gamma (ROR-gamma) signaling pathway (AID 1159521). The method, boiled down:
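RORγ antagonism is scored from reduced reporter luminescence in Tet-on CHO cells. Induction used 1 uM final doxycycline hyclate for 16 h at 37 C, following a 2 h compound exposure.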

A short description of assay [17]: qHTS assay to identify small molecule agonists of the AP-1 signaling pathway - cell viability counter screen (AID 1159525; calls by dose curve; note: nearly all actives have a fitted effect of over 55% in size). In a few lines: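 Luminescent ATP readout (Cell Titer Glo, 30 min RT), normalised to DMSO and tetra n-octyl ammonium bromide controls. Cells were ME-180 AP-1-bla in 0.5% dialyzed FBS Opti-MEM, with a 5 h, 37 °C compound exposure.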
Assay [18] in a line: qHTS assay to identify small molecule agonists of the AP-1 signaling pathway (AID 1159526; calls by dose curve; note: potency is the fitted concentration of half-maximal effect).
Assay [19] deals with Bile acid receptor (Homo sapiens) (UniProt Q96RI1). The assay is described as follows: qHTS assay to identify small molecule antagonists of the farnesoid-X-receptor (FXR) signaling pathway (AID 743217; active = well fitted inhibition curve with a large enough effect in the signal ratio in the repeat runs, not every such curve was filed as active; the % refers to the signal ratio; note: potency is the fitted concentration of half-maximal effect). In a few lines: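 HEK 293T FXR-UAS-bla, 5000 cells/well; compound + CDCA 50 uM final; 16 h, 37 °C; B/G FRET substrate 2 h RT; fluorescence.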
The target is the same in assay [20]. The assay is described as follows: qHTS assay to identify small molecule agonists of the farnesoid-X-receptor (FXR) signaling pathway (AID 743220; active = well fitted activation curve with a large enough effect in the signal ratio in the repeat runs, not every such curve was filed as active; the % refers to the signal ratio). The method, boiled down: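 Beta-lactamase reporter under UAS control in GeneBLAzer FXR HEK 293T cells (5000/well) measured with LiveBLAzer FRET substrate after 2 h at room temperature. Compound exposure lasted 16 h at 37C.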

Where “and” joins values, the source holds several entries; their conditions need not be identical. Equal entries are not always repeated. Records with an inconclusive call do not appear. The source holds several records for some structures; these can differ, active in one and inactive in another. Calls of active or inactive are those of the source. Unless noted, calls come from the whole dose curve; as a rule, active = well fitted curve in the direction sought with a large enough effect in the repeat runs; inconclusive = weak or mixed curves; inactive = no such curve, though single readings can be large; an effect the other way counts as inactive or inconclusive.

Bile acid receptor (Homo sapiens), sequence (Q96RI1 whole entry, looked up): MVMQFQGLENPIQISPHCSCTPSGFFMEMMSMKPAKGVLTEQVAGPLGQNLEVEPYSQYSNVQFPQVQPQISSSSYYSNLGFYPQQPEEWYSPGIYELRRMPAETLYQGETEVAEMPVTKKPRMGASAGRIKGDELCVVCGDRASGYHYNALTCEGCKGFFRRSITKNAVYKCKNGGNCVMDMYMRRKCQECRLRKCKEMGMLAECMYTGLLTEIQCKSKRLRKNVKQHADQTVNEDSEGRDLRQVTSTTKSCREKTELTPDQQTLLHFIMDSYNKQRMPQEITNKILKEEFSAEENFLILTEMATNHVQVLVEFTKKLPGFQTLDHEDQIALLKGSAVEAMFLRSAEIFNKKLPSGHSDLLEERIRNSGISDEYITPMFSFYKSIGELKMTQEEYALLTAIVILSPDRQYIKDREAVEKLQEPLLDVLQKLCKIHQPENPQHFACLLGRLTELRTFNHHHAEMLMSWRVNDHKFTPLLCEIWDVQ
Peroxisome proliferator-activated receptor delta (Homo sapiens), sequence (Q03181 whole entry, looked up): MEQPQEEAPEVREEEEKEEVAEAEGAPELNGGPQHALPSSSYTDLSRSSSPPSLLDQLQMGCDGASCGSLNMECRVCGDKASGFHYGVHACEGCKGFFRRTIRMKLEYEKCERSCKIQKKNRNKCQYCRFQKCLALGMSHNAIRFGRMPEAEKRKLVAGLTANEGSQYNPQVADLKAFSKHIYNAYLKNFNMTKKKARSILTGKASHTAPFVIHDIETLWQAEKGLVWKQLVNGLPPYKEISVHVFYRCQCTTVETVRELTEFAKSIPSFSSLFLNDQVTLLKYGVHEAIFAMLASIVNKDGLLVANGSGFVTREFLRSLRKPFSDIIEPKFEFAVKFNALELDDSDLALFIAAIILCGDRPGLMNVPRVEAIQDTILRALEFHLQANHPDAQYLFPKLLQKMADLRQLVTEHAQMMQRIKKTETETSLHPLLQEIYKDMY
Vitamin D3 receptor (Homo sapiens), sequence (P11473 whole entry, looked up): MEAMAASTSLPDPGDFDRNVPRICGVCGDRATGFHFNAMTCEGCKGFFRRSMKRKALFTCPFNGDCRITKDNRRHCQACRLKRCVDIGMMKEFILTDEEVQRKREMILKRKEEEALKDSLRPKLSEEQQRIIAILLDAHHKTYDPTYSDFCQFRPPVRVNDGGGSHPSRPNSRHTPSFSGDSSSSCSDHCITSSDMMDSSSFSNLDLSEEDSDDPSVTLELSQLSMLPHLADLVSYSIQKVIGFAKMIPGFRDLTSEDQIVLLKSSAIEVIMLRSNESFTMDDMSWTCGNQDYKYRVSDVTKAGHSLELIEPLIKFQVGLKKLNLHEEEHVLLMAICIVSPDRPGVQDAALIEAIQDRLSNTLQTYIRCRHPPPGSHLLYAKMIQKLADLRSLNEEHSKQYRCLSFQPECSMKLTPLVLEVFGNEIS

Take `O=C(O)CCCCC1CCSS1` (configuration not stated): the Potency result in [1], in assay [3], in assay [5], in assay [8], in assay [9] and in assay [14] was “inactive” in each case. Also, the Potency result in assay [16] was “inactive”. Moreover, the call in [2], in assay [4], in assay [6], in assay [7], in assay [10] and in assay [11] was inactive. The outcome in [12], in assay [13], in [15] and in [17] was inactive. The Potency in assay [18] is 27.5 µM (active) and inactive.

For `CCCCCCCCCCCCCCCCCC(=O)OCC(O)CO` (configuration not stated), the Potency entry in [1], in [3], in assay [19], in assay [5], in assay [8] and in assay [9] was “inactive” throughout. The Potency result in assay [14], in assay [16] and in assay [18] was “inactive” throughout. Moreover, the molecule was classed as inactive in assay [2], in assay [4], in assay [6], in assay [7], in assay [10] and in [11]. For the same molecule, the call in [12], in [13], in assay [15] and in [17] was inactive.

`OC[C@@H](O)[C@@H](O)[C@H](O)[C@H](O)CO`: the Potency entry in [1], in assay [3], in [5], in assay [8], in assay [9] and in assay [14] was “inactive” in each case. The Potency entry in [16] and in [18] was “inactive” each time. Moreover, the call in assay [6], in assay [7], in [10], in assay [11], in assay [12] and in assay [13] was inactive. Besides, the molecule was classed as inactive in assay [15] and in assay [17].

Consider `COc1ccc(C(=O)c2ccccc2)c(O)c1`, for which the Potency entry in assay [1], in assay [3], in [19], in assay [5], in assay [9] and in assay [14] was “inactive” throughout. Moreover, the Potency result in [16] and in [18] was “inactive” throughout. In addition, the result in [2], in [4], in [6], in assay [10], in assay [11] and in assay [12] was inactive. The result in assay [13], in assay [15] and in [17] was inactive.

Consider `COC(=O)C1CCC(C(=O)OC)CC1` (configuration not stated), for which the Potency result in [1], in assay [3], in assay [19], in [5], in assay [8] and in [9] was “inactive” each time. Moreover, the Potency entry in assay [14], in assay [16] and in assay [18] was “inactive” throughout. Also, the outcome in assay [2], in assay [4], in [6], in [7], in [10] and in assay [11] was inactive. Further, the call in assay [12], in [13], in assay [15] and in [17] was inactive.

For `O=c1c(-c2ccc(O)cc2)coc2cc(O)cc(O)c12`, the Potency entry in assay [1], in assay [3], in [5], in [8], in [9] and in assay [14] was “inactive” throughout. In addition, the Potency entry in assay [16] and in [18] was “inactive” each time. Also, the call in assay [2], in assay [6], in assay [7], in [10], in assay [11] and in assay [12] was inactive. The molecule was classed as inactive in [13], in assay [15] and in assay [17]. For the same molecule, the Potency in assay [19] was 38.9 µM (active) and 26.6 µM (active).

As to `COCCOCCOC`, the Potency entry in assay [1], in assay [3], in [19], in assay [5], in assay [8] and in [9] was “inactive” throughout. For the same molecule, the Potency result in assay [14], in [16] and in [18] was “inactive” throughout. The outcome in assay [2], in [4], in assay [20], in assay [6], in [7] and in assay [10] was inactive. The outcome in [11], in [12], in [13], in [15] and in [17] was inactive.
